Reference: publication PMC11062922 (Nature Chemical Biology, 2023)
Read-outs that look alike come from different tables or passages of the source.

Legend:
Set-up in all cases: species or system human, MV4-11 + K-562 + COLO205 + SK-N-BE2 + OVCAR-8
[1] = system: LATS1; details: read-out: apparent Kd, compound concentrations: 100 nM and 1000 nM (sheet 'Samples'), n = 1
[2] = system: PRKCD; details: read-out: apparent Kd, compound concentrations: 100 nM and 1000 nM (sheet 'Samples'), n = 1
[3] = system: PRKD2; details: read-out: apparent Kd, n = 1
[4] = system: PRKD3; details: read-out: apparent Kd, n = 1
[5] = system: CDK7; details: read-out: apparent Kd, compound concentrations: 100 nM and 1000 nM (sheet 'Samples'), n = 1
[6] = system: CDKL5; details: read-out: apparent Kd, compound concentrations: 100 nM and 1000 nM (sheet 'Samples'), n = 1
[7] = system: DYRK1A; details: read-out: apparent Kd, compound concentrations: 100 nM and 1000 nM (sheet 'Samples'), n = 1
[8] = system: ERCC2; details: read-out: apparent Kd, compound concentrations: 100 nM and 1000 nM (sheet 'Samples'), n = 1
[9] = system: FER; details: read-out: apparent Kd, compound concentrations: 100 nM and 1000 nM (sheet 'Samples'), n = 1
[10] = system: MYLK3; details: read-out: apparent Kd, n = 1
[11] = system: PLK4; details: read-out: apparent Kd, compound concentrations: 100 nM and 1000 nM (sheet 'Samples'), n = 1
[12] = system: PRKAA1; details: read-out: apparent Kd, compound concentrations: 100 nM and 1000 nM (sheet 'Samples'), n = 1
[13] = system: PRKAG1; details: read-out: apparent Kd, compound concentrations: 100 nM and 1000 nM (sheet 'Samples'), n = 1
[14] = system: PTK2B; details: read-out: apparent Kd, compound concentrations: 100 nM and 1000 nM (sheet 'Samples'), n = 1
[15] = system: PTK2; details: read-out: apparent Kd, compound concentrations: 100 nM and 1000 nM (sheet 'Samples'), n = 1
[16] = system: RPS6KA6; details: read-out: apparent Kd, compound concentrations: 100 nM and 1000 nM (sheet 'Samples'), n = 1
[17] = system: STK10; details: read-out: apparent Kd, compound concentrations: 100 nM and 1000 nM (sheet 'Samples'), n = 1
[18] = system: MARK4; details: read-out: apparent Kd, compound concentrations: 100 nM and 1000 nM (sheet 'Samples'), n = 1
[19] = system: PIP4K2C; details: read-out: apparent Kd, compound concentrations: 100 nM and 1000 nM (sheet 'Samples'), n = 1
[20] = system: PRKCQ; details: read-out: apparent Kd; compound concentrations: 100 nM and 1000 nM (sheet 'Samples'), CATDS: 2.6170878676828799E-2; n = 1
[21] = compound concentrations:100 nM and 1000 nM (sheet 'Samples')

CCn1c(-c2nonc2N)nc2c(-c3ccccc3)ncc(OCCCN)c21.CCn1c(-c2nonc2N)nc2c(-c3ccccc3)ncc(OCCCN)c21.O=C(O)C(F)(F)F.O=C(O)C(F)(F)F [GSK260205A]
potency estimated from few doses ([1]; CATDS: 3.5695697906411097E-2): 734 nM | potency estimated from few doses ([2]; CATDS: 3.0969413640761199E-2): 1160 nM | potency estimated from few doses ([3]; compound concentrations: 100 nM and 1000 nM (sheet 'Samples'), CATDS: 3.1729313210787799E-2): 1070 nM | potency estimated from few doses ([4]; compound concentrations: 100 nM and 1000 nM (sheet 'Samples'), CATDS: 2.8953203938898799E-2): 1510 nM

CCOC(=O)N1CCC(n2cnc(-c3ccc(F)cc3)c2-c2ccnc(N)n2)CC1 [SB-219952]
potency estimated from few doses ([5]; CATDS: 2.08118175664989E-2): 201 nM | potency estimated from few doses ([6]; CATDS: 7.5103535509973398E-3): 2170 nM | potency estimated from few doses ([7]; CATDS: 7.51253046880054E-3): 2170 nM | potency estimated from few doses ([8]; CATDS: 2.0109331844810101E-2): 213 nM | potency estimated from few doses ([9]; CATDS: 1.3888971219533201E-2): 416 nM | potency estimated from few doses ([1]; CATDS: 8.0711896225058692E-3): 1650 nM | potency estimated from few doses ([10]; compound concentrations: 100 nM and 1000 nM (sheet 'Samples'), CATDS: 7.2973663588222501E-3): 2470 nM | potency estimated from few doses ([11]; CATDS: 1.18225591983295E-2): 582 nM | potency estimated from few doses ([12]; CATDS: 1.3066263921832201E-2): 471 nM | potency estimated from few doses ([13]; CATDS: 1.03550294618252E-2): 794 nM | potency estimated from few doses ([2]; CATDS: 8.2492592697018703E-3): 1530 nM | potency estimated from few doses ([3]; compound concentrations: 100 nM and 1000 nM (sheet 'Samples'), CATDS: 9.3127707603308692E-3): 1050 nM | potency estimated from few doses ([4]; compound concentrations: 100 nM and 1000 nM (sheet 'Samples'), CATDS: 8.3087862400952096E-3): 1490 nM | potency estimated from few doses ([14]; CATDS: 1.55357941259002E-2): 336 nM | potency estimated from few doses ([15]; CATDS: 1.3544498558995E-2): 438 nM | potency estimated from few doses ([16]; CATDS: 1.4323736759091399E-2): 392 nM | potency estimated from few doses ([17]; CATDS: 9.6073353466608804E-3): 964 nM

COc1ccc(Nc2ncc(C#N)c(Nc3ccccc3C(N)=O)n2)cc1N1CCN(C)CC1.Cl [GSK1558669A]
potency estimated from few doses ([7]; CATDS: 6.6106373934709103E-3): 954 nM | potency estimated from few doses ([9]; CATDS: 1.1172004845485001E-2): 137 nM | potency estimated from few doses ([1]; CATDS: 9.7361630406248897E-3): 205 nM | potency estimated from few doses ([18]; CATDS: 1.5249165601859399E-2): 64.4 nM | potency estimated from few doses ([10]; compound concentrations: 100 nM and 1000 nM (sheet 'Samples'), CATDS: 2.6075418388892199E-2): 23.1 nM | potency estimated from few doses ([19]; CATDS: 5.8169442722308101E-3): 2240 nM | potency estimated from few doses ([11]; CATDS: 7.9359519159901901E-3): 415 nM | potency estimated from few doses ([12]; CATDS: 2.0149023571651901E-2): 36.6 nM | potency estimated from few doses ([13]; CATDS: 1.48267658268137E-2): 68.5 nM | potency estimated from few doses ([14]; CATDS: 1.3529380969040701E-2): 84.5 nM | potency estimated from few doses ([15]; CATDS: 4.75918589440152E-2): 9.26 nM | potency estimated from few doses ([16]; CATDS: 2.0856200348519E-2): 34.3 nM | potency estimated from few doses ([17]; CATDS: 1.0596963300075399E-2): 159 nM

CN(c1ccc(NC(=O)Nc2cccc(Cl)c2)cc1)c1ccnc(N)n1.Cl [GW830707A]
potency estimated from few doses ([5]; CATDS: 2.70910980037193E-2): 25.3 nM | potency estimated from few doses ([8]; CATDS: 2.8634029570059099E-2): 22.5 nM | potency estimated from few doses ([9]; CATDS: 3.09824946210665E-2): 19.3 nM | potency estimated from few doses ([12]; CATDS: 2.0241658974681501E-2): 51.3 nM | potency estimated from few doses ([13]; CATDS: 2.2358938635015799E-2): 39.4 nM | potency estimated from few doses ([14]; CATDS: 2.3206005567305101E-2): 35.9 nM | potency estimated from few doses ([15]; CATDS: 2.6556868558213102E-2): 26.4 nM | potency estimated from few doses ([16]; CATDS: 2.8909241119288599E-2): 22.1 nM

CONC1=NC(=O)/C(=C/c2ccc3ncccc3c2)S1 [RO4613269-000]
potency estimated from few doses ([7]; CATDS: 0.14801064181583801): 1100 nM

Cc1cccc(Nc2nc(N[C@H]3CCNC3)ncc2C(N)=O)c1.Cl [GSK2197149A]
potency estimated from few doses [10, 21]: 2040 nM | potency estimated from few doses [3, 21]: 1170 nM | potency estimated from few doses [4, 21]: 1890 nM

O=C(O)C(F)(F)F.O=c1[nH]ccc2nc(N[C@@H]3CCNC3)nc(Nc3ccc4c(c3)S(=O)(=O)CC4)c12 [GSK2181306A]
potency estimated from few doses ([1]; CATDS: 9.3348582894500695E-3): 1060 nM | potency estimated from few doses ([18]; CATDS: 1.39607166136132E-2): 364 nM | potency estimated from few doses ([10]; compound concentrations: 100 nM and 1000 nM (sheet 'Samples'), CATDS: 1.37346756795961E-2): 378 nM | potency estimated from few doses ([11]; CATDS: 1.0301359054319901E-2): 780 nM | potency estimated from few doses ([12]; CATDS: 1.0186150726121701E-2): 806 nM | potency estimated from few doses ([13]; CATDS: 1.1132465742589101E-2): 629 nM | potency estimated from few doses ([2]; CATDS: 1.35004304297044E-2): 393 nM | potency estimated from few doses [20]: 109 nM | potency estimated from few doses ([3]; compound concentrations: 100 nM and 1000 nM (sheet 'Samples'), CATDS: 1.40189699777229E-2): 361 nM | potency estimated from few doses ([4]; compound concentrations: 100 nM and 1000 nM (sheet 'Samples'), CATDS: 1.3161717541215199E-2): 416 nM | potency estimated from few doses ([14]; CATDS: 0.14676588130533899): 7.85 nM | potency estimated from few doses ([15]; CATDS: 1.26908044815701E-2): 453 nM | potency estimated from few doses ([16]; CATDS: 1.2402205913088901E-2): 478 nM | potency estimated from few doses ([17]; CATDS: 1.4244346039845699E-2): 349 nM

COc1cc(Nc2nccc(-c3cnn4ncccc34)n2)cc(OC)c1 [GW801372X]
potency estimated from few doses ([6]; CATDS: 4.3388944669180397E-2): 141 nM | potency estimated from few doses ([7]; CATDS: 3.9916528669642001E-2): 170 nM | potency estimated from few doses ([19]; CATDS: 2.38914066508359E-2): 648 nM | potency estimated from few doses ([15]; CATDS: 2.4454982719063802E-2): 604 nM

Cc1cc(-c2ccnc(Nc3cccc(C#N)c3)n2)cc(C)c1O [GSK1440913A]
potency estimated from few doses ([19]; CATDS: 0.18719100340522599): 168 nM

CC(C)Nc1cc(-c2ccc3c(N)n[nH]c3c2)nc(N)n1 [GSK2221681A]
potency estimated from few doses [10, 21]: 1410 nM
